# Test results published in PubChem BioAssay (NCATS).
# Where “and” joins values, the source holds several entries; their conditions need not be identical. Equal entries are not always repeated. Inconclusive results are not listed. Values without a mark were called inactive. Calls of active or inactive are those of the source. The call rests on the fitted dose curve; in most records, active means well fitted curve in the direction sought with a large enough effect; inconclusive means small, poorly fitted or top-dose-only effect, or another doubt; inactive means no such curve, though single readings can be large or run the other way.
# Experiment: qHTS Assay for Identifying Gametocytocidal Compounds (AID 743244);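 on max response: actives lower the fluorescent signal which means gametocytes are killed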
# Conditions: P. falciparum 3D7 stage III-V gametocytes, alamarBlue, 72 h; max response: stronger effect = lower value
# Procedure, shortened: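 Late gametocytes (III–V), P. falciparum 3D7; 72 h drug, then 24 h alamarBlue; resazurin reduction read by fluorescence.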
# On the % scale 0 is the no-effect control and ±100 the full control effect; potency means the concentration at half of the fitted maximal effect.
Compound,max response,Potency
NC(=O)[C@@H]1C[C@]2(NC(=O)NC2=O)c2cc(F)ccc2O1,-13.1%,
O=C1N=C2SCCN2C(=O)C1Cc1ccc(Cl)cc1 (stereo not given),-5.09%,
CCCOc1cc(N)ccc1C(=O)OCCN(CC)CC,-20.2%,
CCCCCc1ccc(C)cc1O,3.19%,
CC(CN1c2ccccc2Sc2cccnc21)N(C)C (stereo not given),4.99%,
COC1[C@@H](O[C@@H]2O[C@H](C)[C@@H](O[C@H]3C[C@@](C)(O)[C@H](OC(=O)CC(C)C)[C@H](C)O3)[C@H](N(C)C)[C@H]2O)[C@@H](CC=O)C[C@@H](C)[C@@H](O)/C=C/C=C/C[C@@H](C)OC(=O)C[C@H]1OC(C)=O (stereo not given in full),6%,
C[C@@H]1C/C=C/C=C/C=C/C=C/[C@H](O[C@@H]2O[C@H](C)[C@@H](O)[C@H](N)[C@@H]2O)C[C@@H]2O[C@](O)(C[C@@H](O)C[C@H]3O[C@@H]3/C=C/C(=O)O1)C[C@H](O)[C@H]2C(=O)O,15.6%,
C[C@@](Cc1ccc(O)c(O)c1)(NN)C(=O)O,-3.47%,
NC[C@@H]1CC[C@@H](N)[C@@H](O[C@H]2[C@H](O)[C@@H](O[C@H]3O[C@H](CO)[C@@H](O)[C@H](N)[C@H]3O)[C@H](N)C[C@@H]2N)O1,4.25%,
CC1CCCCN1CCCOC(=O)c1ccccc1 (stereo not given),6.88%,
C[C@H](NCCc1ccc(O)cc1)[C@H](O)c1ccc(O)cc1,10.2%,
CCCCC/C=C\C/C=C\C/C=C\CCCCC(=O)O,14.9%,
CCN(CC)CCOc1ccccc1OC,-0.561%,
CCOc1cc(-c2nccc3cc(OC)c(OC)cc23)cc(OCC)c1OCC,-3.95%,
CO/N=C(\C(=O)N[C@@H]1C(=O)N2C(C(=O)[O-])=C(C[n+]3cccc4c3CCC4)CS[C@H]12)c1csc(N)n1,15.5%,
CCOC(=S)SSC(=S)OCC,0.863%,
C[C@@H](O)[C@H]1C(=O)N2C(C(=O)[O-])=C(SC3Cn4cnc[n+]4C3)[C@H](C)[C@H]12 (stereo not given in full),-4.53%,
CNC(=O)C[C@@H](N)C(=O)N[C@@H](C(=O)N[C@@H]1C(=O)N2[C@@H]1SC(C)(C)[C@@H]2C(=O)O)c1ccc(O)cc1,-4.28%,
O=C(O)c1ccc(NC2OC[C@@H](O)[C@H](O)[C@H]2O)cc1 (stereo not given in full),-2.1%,
CCC(Cc1c(I)cc(I)c(O)c1I)C(=O)O (stereo not given),11.2%,
CSc1nc2cc(Oc3cccc(Cl)c3Cl)c(Cl)cc2[nH]1,0.358%,
CN[C@H](CC(C)C)C(=O)N[C@H]1C(=O)N[C@@H](CC(N)=O)C(=O)N[C@H]2C(=O)N[C@H]3C(=O)N[C@H](C(=O)N[C@@H](C(=O)O)c4cc(O)cc(O)c4-c4cc3ccc4O)[C@H](O)c3ccc(c(Cl)c3)Oc3cc2cc(c3O[C@@H]2O[C@H](CO)[C@@H](O)[C@H](O)[C@H]2O[C@H]2C[C@](C)(N)C(O)[C@H](C)O2)Oc2ccc(cc2Cl)[C@H]1O (stereo not given in full),3.65% and -0.964%,
O=C1NC(=O)[C@H]2[C@@H]1[C@@H]1C=C[C@H]2C1,-6.7%,
Cc1cc2nc3c(=O)[nH]c(=O)nc-3n(C[C@H](O)[C@H](O)[C@H](O)COP(=O)(O)OP(=O)(O)OC[C@H]3O[C@@H](n4cnc5c(N)ncnc54)[C@H](O)[C@@H]3O)c2cc1C,-3.17%,
CC(C)C[C@H](NC(=O)[C@@H](Cc1c[nH]c2ccccc12)NC(=O)[C@H](Cc1ccc(O)cc1)NC(=O)[C@H](CO)NC(=O)[C@H](Cc1c[nH]c2ccccc12)NC(=O)[C@H](Cc1cnc[nH]1)NC(=O)[C@@H]1CCC(=O)N1)C(=O)N[C@@H](CCCN=C(N)N)C(=O)N1CCC[C@@H]1C(=O)NCC(N)=O,-1.22%,
CC[C@@H](C)[C@H](N)C(=O)O,-5.92%,
CCN(CC)CCCC(C)Nc1cc(/C=C/c2ccccc2Cl)nc2cc(Cl)ccc12 (stereo not given),,11.2 µM (active)
CCCCCCCCCCCCOCCCN,-2.81%,
Oc1ccc(Cl)c2c1CCC2,-5.98%,
CNC(=O)c1c(I)c(C(=O)NCC(=O)Nc2c(I)c(C(=O)O)c(I)c(C(=O)NCCO)c2I)c(I)c(N(C)C(C)=O)c1I,1.95%,
